Data on 82 molecules can be found in PubChem BioAssay AID504753 (Sanford-Burnham Center for Chemical Genomics, 2011).

Usually inhibition stands for the drop in the measured response relative to a control, in per cent.

In all, about 2,400 compounds went through this assay and about 820 (34%) were called active. These entries were drawn from the full list. Values without a mark were called inactive.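 How the source made its calls: active means inhibition of at least 50% at 20 µM in any single replicate; inactive means the rest.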

The assay has as its system glucose-6-phosphate dehydrogenase-6-phosphogluconolactonase (PfGluPho), Plasmodium falciparum 3D7. Kind of assay: malaria parasite PfGluPho enzyme inhibition – biochemical, fluorescence intensity, single concentration, confirmation (AID 504753).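 Further: 0% = DMSO with substrate and 100% = DMSO lacking glucose-6-phosphate substrate.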 The settings on record: recombinant PfGluPho, NADPH-diaphorase-resazurin fluorescence; at 20 µM; stronger effect = higher value.
For the molecule `Cn1sc(=O)c2cc(S(=O)(=O)NC3CC3)ccc21`, the inhibition was 40%.

`Cc1cccn2c(CN(C)C3CCCc4ccccc43)c(C(=O)N3CCOCC3)nc12` (configuration not stated): the inhibition was 34.2%.

Regarding `O=C(Nc1ccc(S(=O)(=O)N2CCOCC2)cc1)c1ccc2ncsc2c1`, the inhibition is 12.6%.

Take `Cc1nc([N+](=O)[O-])nn1C12CC3CC(CC(Br)(C3)C1)C2`: the inhibition was 26.5%.

`COC(=O)CCCC1=CC2=CC(=O)C(C)(OC(=O)c3cccs3)C(=O)C2=CN1CC(C)C` (configuration not stated): the inhibition was 2.11%.

For the molecule `CCOC(=O)c1sc(NC(=O)CSc2nc(C)cc(C(F)(F)F)n2)c(C#N)c1C`, the inhibition is 29.8%.

With `Oc1ccc(N=Cc2c(O)ccc3ccccc23)cc1`, the inhibition is 2.98%.

For the molecule `Clc1ccc2c(c1)C1=C(C(c3ccncc3)O2)C(c2ccc(Br)cc2)n2ncnc2N1` (configuration not stated), the inhibition is 42.4%.

On to `O=C(NC1=CC(=O)c2ccccc2C1=O)c1ccccc1`, for which the inhibition is 51.5% (active).

As to `Cc1ccc(NC(=O)Cn2sc3ccccc3c2=O)cc1`, the inhibition was 107% (active).

For `O=C(CN1CCN(c2ccc(O)cc2)CC1)Nc1cc(S(=O)(=O)N2CCOCC2)ccc1Cl`, the inhibition is 50% (active).

As to `Cc1ccc(-c2cn3cc(C)ccc3n2)cc1`, the inhibition was 40.7%.

As for `COCCNC(=S)Nc1cc(S(=O)(=O)N2CCOCC2)ccc1N1CCCCC1`, the inhibition is 44.5%.

`O=C(Nc1ccc(F)cc1)c1cc2c(s1)CCCC2`: the inhibition was 15.8%.

Consider `Cc1ccc(-c2nc3ccc(Cl)cn3c2Cc2ccccc2)cc1`, for which the inhibition is 16%.

Consider `Oc1c(CN2CCOCC2)ccc(CN2CCOCC2)c1O`, for which the inhibition was 31.4%.

With `COc1c(O)ccc2c1CN1CCc3cc4c(cc3C1C2)OCO4` (configuration not stated), the inhibition was 71.4% (active).

For `O=C(/C=C/c1ccco1)Nc1ccc(Oc2ccccc2)cc1`, the inhibition is -1.92%.

Turning to `Nc1ccc(-c2nnc(-c3ccc(-c4ccccc4)cc3)o2)cc1`, the inhibition was 15.4%.

On to `COc1ccc(C(=O)Nc2ccccc2C(=O)N/N=C/c2ccc(O)c(OC)c2)cc1`, for which the inhibition is 26.4%.

As for `Cc1cc(N)n2nc(-c3ccc(C(C)(C)C)cc3)cc2n1`, the inhibition is 29.4%.

`CC1=CC(C)(C)Nc2ccc(OC(=O)CN3C(=O)C4CCCCC4C3=O)cc21` (configuration not stated): the inhibition is 12.7%.

In the case of `O=[N+]([O-])c1c(NCCO)cc(Sc2nc3ccccc3s2)c2nonc12`, the inhibition is 68.6% (active).

Turning to `COc1cccc(C(=O)Nc2nnc(S(=O)(=O)N(C)c3ccccc3)s2)c1`, the inhibition is 73.6% (active).

Consider `O=C(Nc1nnc(S(=O)(=O)N2CCOCC2)s1)c1cccc(Br)c1`, for which the inhibition is 60.9% (active).

With `N#Cc1ccccc1-n1c(N)c(C(=O)N2CCCC2)sc1=S`, the inhibition was 31%.

Turning to `Cn1c(-c2sccc2OCc2cccc(C(F)(F)F)c2)n[nH]c1=S`, the inhibition is 52.9% (active).

As for `Cc1ccc2nc(-c3cccc(Br)c3)cc(C(=O)Nn3cnnc3)c2c1`, the inhibition was 27.5%.

For `O=C(COc1ccccc1)Nc1nonc1NC(=O)COc1ccccc1`, the inhibition is 19.8%.

As to `CSc1n[nH]c(=S)n1N`, the inhibition is 19.9%.

In the case of `O=c1oc2ccccc2cc1-c1cn(-c2ccccc2)c(=S)[nH]1`, the inhibition is 18.8%.

For the molecule `C=CCc1ccccc1OCC(=O)N/N=C/c1ccccc1OCC`, the inhibition is 55.4% (active).

Regarding `CCOc1cccc(/C=N/N2C(=O)CSC2=S)c1O`, the inhibition is 10.3%.

As for `Cc1cccc(-n2c(N)c(C(=O)N3CCN(C)CC3)sc2=S)c1`, the inhibition is 45.5%.

In the case of `COc1cc(C2CC(=O)N3CN(Cc4ccccc4)CSC3=C2C#N)ccc1OCc1ccccc1` (configuration not stated), the inhibition was 15.1%.

As to `COc1cc(C(=S)NCc2ccccc2)cc(Br)c1O`, the inhibition was 39.6%.

For the molecule `COc1ccc(-c2nn(-c3ccccc3)cc2/C=N/Nc2ccccn2)cc1OC`, the inhibition was 20.9%.

For `O=C1OC(Oc2ccc(Br)cc2)(c2ccccc2)c2ccccc21` (configuration not stated), the inhibition was -21.5%.

In the case of `Nc1ccc2[nH]c(=S)sc2c1`, the inhibition was 35.6%.

Regarding `COc1ccc(OCc2n[nH]c(=S)n2N)cc1`, the inhibition was 46.2%.

With `OCCN1CCN(C(=S)c2ccc(-c3ccccc3)cc2)CC1`, the inhibition was 50.8% (active).

`CCOC(=O)C1=C(c2ccc(OC)cc2)C(=O)c2ccccc2C1=O`: the inhibition is 82.8% (active).

Regarding `Cc1cc(Nc2ccc(Br)cc2)nc2ccccc12`, the inhibition is -14%.

`Cc1nc(N2CCOCC2)sc1C(=O)NN`: the inhibition was 27.4%.

For `C#CCOCCOCCOCCNc1nc(N2CCN(C(=O)CCCCCCCCCCNC(=O)Cn3cc(CCCCCN)nn3)CC2)nc(N2CCN(C(=O)CCCCCCCCCCNC(=O)[C@H](CO)n3cc(CCCSC)nn3)CC2)n1`, the inhibition is -12.8%.

As to `COc1ccc(Nc2cc(Sc3ccc(OC)cc3)ncn2)cc1`, the inhibition was 26.3%.

For `O=C(CN1CCN(c2ccc(O)cc2)CC1)Nc1ccc(-c2ccccc2)cc1`, the inhibition is 22.2%.

On to `COCCNC(=O)Nc1ccc2nc(-c3ccco3)c(-c3ccco3)nc2c1`, for which the inhibition is 34.8%.

With `Cc1ccnc(-n2sc3ccccc3c2=O)n1`, the inhibition is 54.5% (active).

Consider `COc1ccc(Cl)cc1NC(=O)CN(C)C(=O)CCCc1c[nH]c2ccccc12`, for which the inhibition is 27.2%.

On to `COc1cccc(C(=O)Nc2nnc(S(=O)(=O)N3CCOCC3)s2)c1`, for which the inhibition was 81% (active).

`COc1ccc(OCc2nnc3n2N=C(c2ccccc2)C(CC(=O)O)S3)cc1` (configuration not stated): the inhibition is 66.8% (active).

Consider `COc1ccc(CCn2c(NN=C3CCCC3)nc3c2c(=O)[nH]c(=O)n3C)cc1`, for which the inhibition is 61.9% (active).

As to `O=C(Nc1sc2c(c1C(=O)O)CCC2)c1ccccc1F`, the inhibition was 33.8%.

`O=C(CSc1nnc(SCc2ccc(Cl)cc2)s1)N/N=C/c1ccccc1Cl`: the inhibition was 30.5%.

On to `S=C(NN=Cc1ccccn1)Nc1ccccn1`, for which the inhibition was 39.7%.

For the molecule `CN1c2ccc(C=O)c3c(C=O)ccc(c23)N(C)C1(C)C`, the inhibition is 20.6%.

Consider `CN1CCN(c2ccc(NC(=O)c3ccc4c(c3)OCCO4)cc2Cl)CC1`, for which the inhibition was 17.7%.

Turning to `COC(=O)CCc1sc(Nc2ccc(Br)cc2)nc1-c1ccc(OC)cc1`, the inhibition was -3.8%.

For `COc1cccc(C(=O)Nc2nnc(S(=O)(=O)N3CCCCC3)s2)c1`, the inhibition is 76.5% (active).

Consider `CCOc1ccc(-n2c(N)c(C(=O)NCC3CCCO3)sc2=S)cc1` (configuration not stated), for which the inhibition was 24.8%.

Turning to `Cn1c(CCC(=O)OCC(=O)NCc2ccccc2Cl)nc(=O)c2ccccc21`, the inhibition is 37.4%.

Take `CCc1cc(C(N)=O)c(NC(=O)c2ccc(OC)cc2)s1`: the inhibition is 16%.

Turning to `O=C(N/N=C\c1cccc(Br)c1)c1ccccc1-n1cccc1`, the inhibition was 32%.

Turning to `Cc1c(-c2ccccc2)n[nH]c1C(=O)N=Nc1c(O)[nH]c2ccccc12`, the inhibition was 38.1%.

For the molecule `COc1ccc(C(=O)Nc2cc(C)c(NC(=O)c3ccccc3OC)cn2)cc1`, the inhibition is 15.4%.

Consider `c1ccc(-c2cn3c(n2)CCc2ccc4cccnc4c2-3)cc1`, for which the inhibition was 56.4% (active).

In the case of `Cc1cccc(C(=O)Nc2nnc(S(=O)(=O)N3CCCCCC3)s2)c1`, the inhibition is 52.1% (active).

`COc1ccc2c(c1)c(=Cc1ccc(N(C)C)cc1)c1cc(-c3ccccc3)[n+](C)n12`: the inhibition is 74% (active).

On to `COC(=O)c1sc(=S)n(-c2ccccc2)c1N`, for which the inhibition is 17%.

Consider `CCC(=C/c1sc2ccc3ccccc3c2[n+]1C)/C=C1\Sc2ccc3ccccc3c2N1C`, for which the inhibition is -4.66%.

On to `Cc1ccc(/C=C/C(=O)Nc2ccc([N+](=O)[O-])c(NC(=O)/C=C/c3ccc(C)o3)c2)o1`, for which the inhibition is 65.5% (active).

For the molecule `CCc1c(C)sc(NC(=O)c2cccs2)c1C(N)=O`, the inhibition was 16.4%.

For `CCSc1nnc(NC(=O)c2ccc(C)cc2)s1`, the inhibition was 75.1% (active).

As for `COCCN1C=C2C(=O)C(C)(OC(=O)C3CCCC3)C(=O)C=C2C=C1c1ccsc1` (configuration not stated), the inhibition was 29.9%.

For the molecule `O=C(CSc1cccc2cccnc12)N/N=C/c1cccnc1`, the inhibition was 15.1%.

In the case of `O=C1/C(=C\c2ccc([N+](=O)[O-])cc2)CS(=O)(=O)C/C1=C/c1ccc([N+](=O)[O-])cc1`, the inhibition is 56.5% (active).

As for `COc1ccc(-n2c(C)cc(C(=O)CSc3nnc(-c4cccs4)o3)c2C)cc1`, the inhibition is 14.3%.

With `Cc1ccc(OCC(=O)Nc2ccccc2Sc2ccc(Cl)cc2)c([N+](=O)[O-])n1`, the inhibition is 40.8%.

In the case of `O=C(Nc1ccc(OC(F)(F)F)cc1)c1ccc2c(c1)no[n+]2[O-]`, the inhibition is 10.5%.

On to `CC(C)(C)c1nnc(NC(=O)C2c3ccccc3Oc3ccccc32)s1`, for which the inhibition is 27.4%.

For the molecule `O=C(CCn1nnc2ccccc21)OCC(=O)c1ccc([N+](=O)[O-])cc1`, the inhibition was 12.8%.
